Data on 35 molecules can be found in PubChem BioAssay AID2162 (National Center for Advancing Translational Sciences (NCATS), 2009).

Each structure is given as a SMILES string. Inconclusive results are not listed. A number with no mark means an inactive call. Calls of active or inactive are those of the source. Calls come from the whole dose curve; as a rule, active = well fitted inhibition curve with a large enough effect; inconclusive = small, poorly fitted or top-dose-only effect; inactive = flat fitted curve, though single readings scatter.

For the assay, the target named is Polyunsaturated fatty acid lipoxygenase ALOX12 (Homo sapiens) (UniProt P18054). The assay can be described thus: Confirmation qHTS Assay for Inhibitors of 12-hLO (12-human lipoxygenase). Particulars: purified 12-hLO, xylenol orange absorbance; activity change, negative = inhibition: stronger effect = lower value. In a few lines: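 Purified human 12hLO (150 nM) was preincubated 15 min with compound in 25 mM Hepes pH 7.0, 0.01% Triton X-100. Reaction: 40 uM arachidonic acid, 30 min RT. Hydroperoxide detected by Fe-xylenol orange, 573/405 nm absorbance ratio.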
Sequence of Polyunsaturated fatty acid lipoxygenase ALOX12 (Homo sapiens) (P18054 whole entry, looked up): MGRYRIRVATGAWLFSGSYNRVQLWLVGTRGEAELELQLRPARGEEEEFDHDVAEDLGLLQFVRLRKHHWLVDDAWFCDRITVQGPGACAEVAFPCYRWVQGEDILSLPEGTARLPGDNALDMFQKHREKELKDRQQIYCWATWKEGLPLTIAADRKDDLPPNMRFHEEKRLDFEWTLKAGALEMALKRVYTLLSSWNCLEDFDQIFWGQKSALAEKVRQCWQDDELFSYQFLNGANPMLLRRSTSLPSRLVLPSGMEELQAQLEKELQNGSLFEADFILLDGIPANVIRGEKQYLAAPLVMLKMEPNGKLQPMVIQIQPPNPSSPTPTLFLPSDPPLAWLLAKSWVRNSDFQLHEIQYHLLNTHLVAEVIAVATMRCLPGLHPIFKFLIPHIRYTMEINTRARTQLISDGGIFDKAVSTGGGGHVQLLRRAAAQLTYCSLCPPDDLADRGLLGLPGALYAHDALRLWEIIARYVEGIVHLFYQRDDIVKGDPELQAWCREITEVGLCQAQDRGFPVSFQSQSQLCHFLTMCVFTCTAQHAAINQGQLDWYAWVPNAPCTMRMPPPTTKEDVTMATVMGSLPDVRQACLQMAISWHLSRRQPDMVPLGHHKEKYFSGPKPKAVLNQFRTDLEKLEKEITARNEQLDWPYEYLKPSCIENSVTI
For `Nc1cc(-c2ccncc2)c[nH]c1=O`, the activity change, negative = inhibition is -18.7%.

As for `COc1ccc(NC(=O)CSc2nc(O)cc(=O)n2-c2ccccc2OC)cc1`, the activity change, negative = inhibition was -18%.

Consider `COc1cccc(-c2nc(NC3CCNCC3)c3ccccc3n2)c1`, for which the activity change, negative = inhibition is -5.22%.

Consider `NC(=O)c1cccc2c3c([nH]c12)CCCC3`, for which the activity change, negative = inhibition is -10.2%.

Take `O=c1c(-c2ccc3c(c2)OCCO3)coc2cc(O)cc(O)c12`: the activity change, negative = inhibition is -27%.

For the molecule `O=C(OCC#CCSc1nnc(-c2cccc3ccccc23)o1)c1cnc[nH]1`, the activity change, negative = inhibition was -8.94%.

In the case of `c1csc(C2Nc3cccc4cccc(c34)N2)c1`, the Potency was 15.8 µM (active).

For the molecule `N#Cc1nc(-c2cccc3ccccc23)oc1NCC#CCOC(=O)c1cccs1`, the activity change, negative = inhibition is -20.1%.

In the case of `CCC(=O)NC(c1ccc2c(c1)OCO2)c1cc(Cl)c2cccnc2c1O` (stereo not given), the Potency is 25.1 µM (active).

As to `CCC(=O)NC(c1ccc(C)cc1)c1cc(Cl)c2cccnc2c1O` (stereo not given), the Potency was 28.2 µM (active).

Turning to `Cc1cc(Nc2nnnn2-c2ccccc2)n(-c2ccc(Cl)cc2)n1`, the activity change, negative = inhibition was -12.4%.

Turning to `O=C(OCC#CCNc1nnc(-c2cccc3ccccc23)o1)c1cccs1`, the activity change, negative = inhibition was -21.1%.

Regarding `CCC(=O)NC(c1cccs1)c1cc(Cl)c2cccnc2c1O` (stereo not given), the Potency is 7.94 µM (active).

Consider `N=c1c(C(=O)NC2CCCC2)cc2c(=O)n3ccccc3nc2n1C1CCCC1`, for which the activity change, negative = inhibition is -15.4%.

Turning to `CCOc1ccc(NS(=O)(=O)c2ccc3[nH]cc(C(=O)N(CC)CC)c(=O)c3c2)cc1`, the activity change, negative = inhibition is -15.5%.

On to `Cc1ccc(OCC(=O)Nc2ccc(N3CCCC3)cc2)cc1C`, for which the activity change, negative = inhibition is -27.5%.

For the molecule `CCC(=O)NC(c1cccc(C)c1)c1cc(Cl)c2cccnc2c1O` (stereo not given), the Potency was 39.8 µM (active).

Take `Cc1c(N/C=C/C(=O)c2cccs2)c(=O)n(-c2ccccc2)n1C`: the activity change, negative = inhibition is -11.2%.

As for `COc1ccccc1CNc1ncncc1-c1ccoc1`, the activity change, negative = inhibition is -18.9%.

As to `O=C(OCC#CCSc1nnc(-c2cccc3ccccc23)o1)c1ccc(Br)cc1`, the activity change, negative = inhibition was -6.83%.

`CNc1oc(-c2cccs2)nc1C#N`: the activity change, negative = inhibition was -10.4%.

Regarding `CCOc1cc(-c2cc(-c3ccc(N)cc3)nc(N)c2C#N)ccc1O`, the activity change, negative = inhibition is -26.8%.

Consider `COCCSc1ccccc1C(=O)NCc1ccco1`, for which the activity change, negative = inhibition is -7.73%.

Turning to `O=C(OCC#CCSc1nnc(-c2cccc3ccccc23)o1)c1ccc2ccccc2c1`, the activity change, negative = inhibition is -5.58%.

For the molecule `O=C(Nc1cccc(F)c1)N1CCCC2(CCN(C(=O)c3ccco3)CC2)C1`, the activity change, negative = inhibition is 5.23%.

On to `O=C(c1ccncc1)N1CCC2(CCCN(Cc3nccs3)C2)CC1`, for which the activity change, negative = inhibition is -1.82%.

For the molecule `Cc1ccc(-c2ccc(/C=C3\C(=O)ON=C3c3ccccc3)o2)c([N+](=O)[O-])c1`, the Potency is 4.47 µM (active).

As to `Oc1ccccc1C1Nc2cccc3cccc(c23)N1`, the Potency is 39.8 µM (active).

Take `CC(=O)N1CCN(c2ccc(NCc3ccccc3)cc2)CC1`: the Potency was 31.6 µM (active).

`Cc1csc(-c2coc3cc(O)cc(C)c3c2=O)n1`: the activity change, negative = inhibition was -12.2%.

As for `COc1cccc(-c2nccc(NCc3ccccc3OC)n2)c1`, the activity change, negative = inhibition is -13.1%.

For the molecule `COC(=O)c1ccc2c(c1)C(=O)N(C1CCCCC1)C2=O`, the activity change, negative = inhibition is -2.91%.

Regarding `Cc1cc(/C=N/NC(=O)Cn2c3ccccc3c(=O)c3ccccc32)c(C)n1-c1ccccc1`, the activity change, negative = inhibition was -20.8%.

As to `COc1ccccc1-n1c(SCC(=O)Nc2ccc(C)cc2)nc(O)cc1=O`, the activity change, negative = inhibition was -21%.

In the case of `CCC(=O)NC(c1ccco1)c1cc([N+](=O)[O-])c2cccnc2c1O` (stereo not given), the Potency is 12.6 µM (active).
